Among all 16,000 compounds or so, about 5,100 (32%) were called active. Not shown: some 25% with an inconclusive outcome. This is one part of the list. Values without a mark were called inactive. Calls follow the shape of the dose curve; as a rule, active = well fitted curve in the direction sought with a large enough effect; inconclusive = small, poorly fitted or top-dose-only effect, or effect the other way; inactive = no such curve, though single readings can be large or run the other way.
Target: Cytochrome P450 3A4 (Homo sapiens) (UniProt P08684)
Test: Cytochrome panel assay with activity outcomes
Conditions: recombinant CYP, pro-luciferin dealkylation, luminescence, p450-cyp3a4; series mostly up to 57.1 µM
% is scaled to controls: 0 for no effect and ±100 for the full control effect.

Cytochrome P450 3A4 (Homo sapiens), sequence (P08684 whole entry, looked up): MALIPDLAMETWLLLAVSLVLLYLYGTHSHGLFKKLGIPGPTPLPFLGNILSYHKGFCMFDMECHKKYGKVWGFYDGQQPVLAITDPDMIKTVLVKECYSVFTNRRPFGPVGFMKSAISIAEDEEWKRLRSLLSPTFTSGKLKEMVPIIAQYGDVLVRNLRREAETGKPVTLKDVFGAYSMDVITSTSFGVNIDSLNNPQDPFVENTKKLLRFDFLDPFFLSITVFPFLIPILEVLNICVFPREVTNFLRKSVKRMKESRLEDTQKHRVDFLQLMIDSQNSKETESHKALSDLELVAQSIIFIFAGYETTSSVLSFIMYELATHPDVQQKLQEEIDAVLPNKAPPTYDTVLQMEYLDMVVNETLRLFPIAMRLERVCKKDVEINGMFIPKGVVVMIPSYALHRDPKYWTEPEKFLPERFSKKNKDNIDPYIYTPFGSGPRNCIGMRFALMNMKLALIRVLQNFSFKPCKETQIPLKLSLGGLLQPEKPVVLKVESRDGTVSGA

SMILES | AC50 | activity, negative = inhibition
O=C(Nc1cccc(OC(=O)c2cccnc2)c1)c1cccnc1 | – | -4.22% [at 2.29 µM]
COc1ccccc1CN1CC[C@@]2(CCCN(C(=O)c3cccn3C)C2)C1 | 12.6 µM (active) | –
Cc1cc(F)ccc1S(=O)(=O)Nc1ccccc1C(=O)Nc1ccccc1N1CCOCC1 | 0.891 µM (active) | –
COc1cccc(/C=N/NC(=O)C(=O)NCc2cccnc2)c1 | – | -8.44% [at 2.29 µM]
CC[N+](CC)(CC)CCOc1ccc(/C=C\c2ccccc2)cc1 | inactive | –
CC(C)[C@H](NC(=O)OC(C)(C)C)[C@@H](O)CC(=O)C(C)(C)C | – | -11% [at 11.4 µM]
Cc1nc(SCC(=O)Nc2c(C)nn(C)c2C)c2cnn(-c3ccccc3)c2n1 | – | -11.2% [at 2.29 µM]
CC(C)[C@H](Sc1nc(N)nc2nc[nH]c12)C(=O)O | – | -2.83% [at 11.4 µM]
Cc1cccc(CNc2cc(-c3c(C)noc3C)ncn2)c1 | 5.01 µM (active) | –
CN(C)CN1C(=O)S/C(=C2/C(=O)N(CN(C)C)c3ccccc32)C1=O | – | 4.92% [at 11.4 µM]
Cc1ccc2c(c1)[C@@H]1CN(C)CC[C@@H]1N2S(=O)(=O)c1ccc(F)cc1 | 2 µM (active) | –
CCCS(=O)(=O)N1CCCC(C(=O)NCCCOC(C)C)C1 (configuration not stated) | inactive | –
CCC(=O)NC(Nc1sc2c(c1C(=O)OC)CCCC2)(C(F)(F)F)C(F)(F)F | – | -7.25% [at 2.29 µM]
CCCNC(=O)c1cc2c(C(F)(F)F)nn(C)c2s1 | – | 19.2% [at 2.29 µM]
CCOC(=O)c1sc2c(c1C)c(=O)c(C(=O)OCC)cn2CC | inactive | –
O=C(C(NS(=O)(=O)c1cccs1)c1ccccc1)N1CCN(c2ccccc2)CC1 (configuration not stated) | 3.16 µM (active) | –
CCNc1ncc2nc(-c3ccc(F)cc3)c(=O)n(CCOC)c2n1 | inactive | –
CCOc1ccc(-c2cc(CCCC(=O)Nc3cc(OC)ccc3OC)no2)cc1 | 3.55 µM (active) | –
Cc1ccc(/C(O)=C2/C(=O)C(=O)N(CCCn3ccnc3)C2c2ccccn2)cc1 (configuration not stated) | inactive | –
CCOC(=O)C1=C(C)NC2=C(C(=O)C(C(=O)OCC)C(c3ccc(OC)cc3)C2)C1c1ccccn1 (configuration not stated) | – | -13.7% [at 2.29 µM]
NCCCCCc1nnc(SCc2ccc(Cl)cc2Cl)o1 | 12.6 µM (active) | –
O=C(O)[C@@H]1CCCN1Cc1cc2ccccc2c2ccccc12 | – | -12.1% [at 11.4 µM]
Cc1ccc(CSc2nnc(C(F)(F)F)n2Cc2ccc(F)cc2)cc1 | 3.16 µM (active) | –

SMILES | AC50 | activity, negative = inhibition
C=C1c2cccc(O)c2C(O)=C2C(=O)[C@@]3(O)C(O)=C(C(N)=O)C(=O)[C@@H](N(C)C)[C@@H]3[C@@H](O)[C@H]12 | inactive | –
C[C@H]1NC(=O)NC1=O | inactive | –
NC(N)=N[C@@H]1C(O)[C@H](N=C(N)N)[C@@H](O)C(O)[C@H]1O (some centres not stated) | – | 12.2% [at 11.4 µM]
COc1ccc(OCCNS(=O)(=O)c2ccc3oc4ccccc4c3c2)cc1 | 7.08 µM (active) | –
CCN=C(Nc1cccc(F)c1)SC1CC(=O)N(c2ccc(OC)cc2)C1=O (configuration not stated) | 6.31 µM (active) | –
CCCNC(=O)OC[C@H]1O[C@@H](CCO/N=C\[C@@H](NS(=O)(=O)c2ccc(C)cc2)[C@H](C)/C=C\CC(=O)OC)C=C[C@@H]1Oc1ccc(OC)cc1 | 3.16 µM (active) | –
COc1cccc(-c2[nH]nc3c2C(c2ccsc2)C(C#N)=C(N)O3)c1 (configuration not stated) | 7.08 µM (active) | –
CC(=O)[C@@H](C)CCO[C@@]1(C)OCC[C@@H]1C | – | -5.36% [at 11.4 µM]
C[C@@H]1C[C@H](C)CN(S(=O)(=O)c2cc(Cl)c(Oc3ccc([N+](=O)[O-])cc3Cl)c(Cl)c2)C1 | – | -9.23% [at 11.4 µM]
N#C/C(=C\c1cccs1)C(=O)NCC1CCCO1 (configuration not stated) | inactive | –
CCCS(=O)(=O)N1CCCC(C(=O)N2CCOCC2)C1 (configuration not stated) | inactive | –
COC(=O)N1CCC2(CCCN(C(=O)Nc3ccccc3)C2)CC1 | inactive | –
COCCn1c(=O)c(-c2cn(C)c3ccccc23)nc2cnc(Oc3cccc(Cl)c3)nc21 | inactive | –
CC1CCCC(NC(=O)CCn2c(=O)oc3ccccc32)C1C (configuration not stated) | 14.1 µM (active) | –
COc1cc(CC(=O)O)ccc1O | inactive | –
N#C/C(=C\c1ccc(O)c(O)c1)C(=O)c1ccc(O)c(O)c1 | 15.8 µM (active) | –
O=C(O)C1=CCNCC1 | inactive | –
CC(=O)OC[C@@H]1O[C@H](C/C=N\OC[C@@H](O)[C@H]2O[C@H]3OC(C)(C)O[C@H]3[C@@H]2O)C=C[C@@H]1OC(C)=O | – | -11.1% [at 11.4 µM]
CC(C)c1cccc2nc3c(c([Si](C)(C)C(C)(C)C)c12)Cn1c-3cccc1=O | 12.6 µM (active) | –
COCCNC(=O)c1cc(-c2cccc(OC)c2)on1 | inactive | –
O=C(NCc1cccnc1)/C(=C/c1ccc(-c2cccc(Cl)c2)o1)S(=O)(=O)c1ccccc1 | 0.501 µM (active) | –
COC(=O)[C@@H](NC(=O)Nc1ccc(C(C)=O)cc1)C(C)C | inactive | –
CCOc1ccc(C(=O)Nc2ccccc2N2CCCC2)cc1 | – | -11.9% [at 2.29 µM]

SMILES | AC50 | activity, negative = inhibition
C[C@]1(OC(=O)/C=C\c2ccccc2)C[C@@H](O)[C@@]2(O)C=CO[C@@H](O[C@H]3O[C@@H](CO)[C@@H](O)[C@@H](O)[C@@H]3O)[C@H]21 | inactive | –
c1cncc(-c2cc(-n3ccnc3)ncn2)c1 | 1.58 µM (active) | –
O=c1[nH]ncc2c3ccccc3n(Cc3ccccc3)c12 | inactive | –
COc1cccc(Cn2c(=O)c(-c3ccccc3)nc3cnc(N(C)C)nc32)c1 | 6.31 µM (active) | –
CCc1nc(SCC(=O)N2CCCc3ccccc32)c2oc3ccccc3c2n1 | 15.8 µM (active) | –
CC(=O)OCC1=C(C(=O)O)N2C(=O)[C@@H](NC(=O)Cc3cccs3)[C@@H]2SC1 | inactive | –
COc1ccc2cc3cc(C(=O)NCc4ccc5c(c4)OCO5)oc3nc2c1 | 0.708 µM (active) | –
CC(C)(C)C(=O)OCc1cn(-c2ccc(Cl)cc2)nn1 | inactive | –
COc1ccc(Oc2ncc3nc(C)c(=O)n(C)c3n2)cc1 | 25.1 µM (active) | –
CCOC(=O)N1CCN(C(=O)CSCc2ccc(Cl)cc2)CC1 | 4.47 µM (active) | –
CC(C)(C)NS(=O)(=O)c1ccc(NC(=O)C(Sc2ccccc2)c2ccccc2)cc1 (configuration not stated) | 14.1 µM (active) | –
CC[C@](N)(C(=O)O)C(C)C | – | -7.26% [at 11.4 µM]
Cc1ccc(NC(=O)c2sc3ccccc3c2Cl)nc1 | inactive | –
COc1ccc(-n2ccnc2SCC(=O)Nc2ccc(OC)cc2OC)cc1 | 3.98 µM (active) | –
COc1cccc(-c2ccc3ncnc(NC4CC4)c3c2)c1 | 2 µM (active) | –
O=C(CNC(=O)c1ccccn1)N/N=C/c1ccccc1 | – | -5.67% [at 2.29 µM]
CC(=O)N1c2ccc(S(=O)(=O)CCC(=O)O)cc2CC1C (configuration not stated) | inactive | –
CCn1c2ccccc2c2cc(NC(=O)C(C)Oc3ccc(OC)cc3)ccc21 (configuration not stated) | 6.31 µM (active) | –
CSc1nc(Oc2ccc(=O)[nH]n2)nc(N(C)C)n1 | inactive | –
CCOC(=O)c1ccc(CNC(=O)C2CCCCC2C(=O)OCC(F)(F)F)o1 (configuration not stated) | inactive | –
CC(=O)c1cn(CC(=O)Nc2c(C)cccc2C)c2ccccc12 | 11.2 µM (active) | –
Nc1ccc(CCNc2ncnc3c2ncn3[C@@H]2O[C@@H](CO)[C@H](O)[C@@H]2O)cc1 | 25.1 µM (active) | –
COc1ccc2nc(N3C(=O)CC(Cc4ccc(Cl)cc4)C3=O)sc2c1 (configuration not stated) | inactive | –

SMILES | AC50 | activity, negative = inhibition
COc1ccccc1-c1cc(-n2ccnc2)ncn1 | 0.316 µM (active) | –
CC1CCCN(CC(O)COCC2COc3ccccc3O2)C1 (configuration not stated) | inactive | –
Cc1ccccc1-c1nc(NC2CCNCC2)c2ccccc2n1 | inactive | –
COc1ccc(Cn2c(SCc3ccccc3C)nc3cc(OC)c(OC)cc3c2=N)cc1 | 8.91 µM (active) | –
O=C(O)c1ccc(S(=O)(=O)N=Nc2c(O)[nH]c3ccccc23)cc1 | – | 14.3% [at 11.4 µM]
COc1ccc(NC(=O)C2(c3ccc(NC(=O)c4ccc(OC(C)=O)cc4)cc3)CCCC2)cc1 | inactive | –
COc1ccc(C(=O)N/C(=C/c2cccs2)C(=O)NCCCn2ccnc2)cc1OC | 1.58 µM (active) | –
CCN(C1CCCCC1)S(=O)(=O)c1ccc(S(=O)(=O)NCc2ccncc2)cc1 | 7.08 µM (active) | –
C[C@@H]1CCN=C(N)S1 | inactive | –
COc1ccc(NCc2nnc(SCc3ccccc3)n2-c2ccc(OC)cc2)cc1 | 5.01 µM (active) | –
Cc1ccc(C)n1CCN1CCN(CC(=O)Nc2cc(C(F)(F)F)ccc2Cl)CC1 | 25.1 µM (active) | –
C#CCn1c(S(=O)(=O)Cc2ccc(OC)cc2)nc(-c2ccccc2)c1-c1ccccc1 | 6.31 µM (active) | –
Cc1cc(NC(=O)c2nn(C)c(C)c2[N+](=O)[O-])no1 | inactive | –
Cc1ccccc1NS(=O)(=O)c1cc(C(=O)Nc2cccc(N(C)S(C)(=O)=O)c2)ccc1C | 1 µM (active) | –
COc1cccc(-c2ccc3ncnc(N(C)Cc4ccco4)c3c2)c1 | 12.6 µM (active) | –
O=C(NCC1CCCO1)C(c1cccnc1)N(C(=O)Cc1cccs1)c1ccccc1 (configuration not stated) | 3.98 µM (active) | –
O=c1nc(N2CCOCC2)ccn1-c1nc(-c2ccccc2)oc1-c1ccccc1 | inactive | –
O=C1NCCCC1C(=O)Nc1ccccc1C(F)(F)F (configuration not stated) | inactive | –
Cn1c([N+](=O)[O-])cnc1COC(N)=O | – | -5.99% [at 25.6 µM]
C[C@@]1(O)CCOC(=O)C1 | inactive | –
COc1cccc(NC(=O)c2oc3ccccc3c2NC(C)=O)c1 | 11.2 µM (active) | –
CCOC(=O)N1CCN(C(=O)C(C)SCc2ccccc2)CC1 (configuration not stated) | inactive | –
COc1ccc(N(C(=O)Cn2nnc3ccccc32)C2(C(=O)NC3CCCC3)CCCCC2)cc1 | 2 µM (active) | –
